The campaign covered roughly 45,000 compounds. About 200 (0.44%) were called active. About 7% were inconclusive and are not listed. For the sample, actives were picked, then their nearest neighbours and some compounds at random. Values without a mark were called inactive. Calls follow the shape of the dose curve; as a rule, active = well fitted activation curve with a large enough effect; inconclusive = small, poorly fitted or top-dose-only effect; inactive = no such curve, though single readings can be large or run the other way.
Test: qHTS of TDP-43 Inhibitors: NCGC Sytravon Library Screen; also: nearly all actives have a fitted effect of over 55% in size; as to growth rescue (activation): 0% is about no effect
Conditions: yeast TDP-43 toxicity rescue, BacTiter-Glo growth, 24 h; series mostly up to 46.1 µM; growth rescue (activation): at the top concentration
Text: The goal of this project is to identify new chemical probes capable of reversing the toxicity associated with TDP-43 which is associated with frontotemporal lobar degeneration and amyotrophic lateral sclerosis. These compounds will provide a complementary approach to deciphering the tangled mechanisms of toxicity and protection that we have uncovered through genome-wide genetic screens and are beginning to uncover in a large-scale proteomics analysis with mass spectroscopy. To this end, a miniaturized assay was developed to be screened against the Molecular Libraries Small Molecule Repository (MLSMR) to discover TDP-43 inhibitors. Please note that in the set-up this yeast-based assay compounds that inhibit as TDP-43, have a read-out as activators. NIH Chemical Genomics Center [NCGC] NIH Molecular Libraries Probe Centers Network [MLPCN] Assay Submitter (PI): Susan Lindquist, Whitehead Institute/MIT MLPCN Grant: R21 NS060957
Dispense 2.5 microL yeast galactose medium per 1536-well plate, pin compound, dispense 2.5 microL TDP-43 expressing yeast in galactose medium at OD600=0.02 (pregrown in raffinose medium to mid-log phase) per well, incubate for 24 hr at 30 deg C, and cell growth will be measured using 5 microL of Bactiter/Glo reagent to entire plate and read using Luminescence Protocol in ViewLux.
Potency is read from the fitted curve at half-maximal effect.

SMILES | growth rescue (activation) | Potency
COc1ccc(NC(=O)C2COc3ccccc3O2)cc1 (configuration not stated) | 20.8% | 
CN(C)S(=O)(=O)N1CCN(c2ccc([N+](=O)[O-])cc2)CC1 | 5.23% | 
CCCn1c(=N)n(CC(O)COc2ccccc2OC)c2ccccc21 (configuration not stated) | 4.92% | 
O=C(NCCCN1CCOCC1)c1cc(-c2cccc(O)c2)on1 | -3.23% | 
O=C(CCn1nnc2ccccc2c1=O)N[C@@H](Cc1c[nH]c2ccccc12)C(=O)O | -8.31% | 
COc1cccc(CC(=O)OCC(=O)NCc2ccc3c(c2)OCO3)c1 | -6.63% | 
CC1(C(=O)Nc2cccc3cccnc23)CCN1C(=O)CCC1CCCC1 (configuration not stated) | 23.9% | 
CCCCN(CC)CCCNC(=O)c1ccc(CSc2nc3ccncc3[nH]2)cc1 | 9.62% | 
CCOC(=O)C1CCN(c2ccc(C(=O)O)cc2[N+](=O)[O-])CC1 | 18.7% | 
O=C(COC(=O)c1ccncc1)Nc1ccc2c(c1)OCO2 | 5.9% | 
CCOC(=O)c1oc2c(CN3CCN(CCO)CC3)c(O)c(CC)cc2c(=O)c1-c1nc2ccccc2s1 | -2.19% | 
COc1ccc2cc(S(=O)(=O)Nc3ccccn3)ccc2c1 | 16% | 
O=C(c1cccs1)c1cn(CCOc2ccc(Cl)cc2)c2ccccc12 | -4.83% | 
CC(=O)NC(Cc1ccc(F)c(F)c1)C(=O)NC1CCN(c2nnnn2-c2ccccc2)CC1 (configuration not stated) | -0.882% | 
O=C(C1CCN(S(=O)(=O)c2ccc(Br)s2)CC1)N1CCN(C2CCCCC2)CC1 | 9.07% | 
CC(C(=O)Nc1ccc(F)c(F)c1F)N1CCCCCC1 (configuration not stated) | 14.6% | 
Nc1nc(SCC(=O)NN(c2ccccc2)c2ccccc2)n[nH]1 | -8.42% | 
Cc1cccc(NC(=S)N2CCC(O)CC2)c1C | 11.9% | 
C/C(=C/C(=O)N1CCN(C)CC1)C(=O)O | -4.69% | 
Cc1nc2c(OCc3ccc(Cl)cc3Cl)cccn2c1N(C)CC1CC1 | -1.5% | 
CCn1c(CSc2nc(C)cc(C)n2)nnc1SCC(N)=O | 2.73% | 
Cc1cccc(NC(=O)c2ccc([N+](=O)[O-])o2)c1 | -89% | 
COc1ccc(NC(=O)NC(C)c2c(-n3cccc3)sc(C)c2C)cc1OC (configuration not stated) | 1.24% | 

SMILES | growth rescue (activation) | Potency
CC(C)=CCN1CCN(Cc2ccc(Oc3ncccn3)cc2)CC1CCO (configuration not stated) | 2.62% | 
CC(CN1CCC(n2nccc2NC(=O)C2CCCC2)CC1)c1ccccc1 (configuration not stated) | 16.5% | 
COc1cccc(CNc2nc(C(F)(F)F)nc3ccccc23)c1 |  | 15.8 µM (active)
Cc1ccc(C)c(S(=O)(=O)N2CCN(CC(=O)Nc3ccc([N+](=O)[O-])cc3)CC2)c1 | 21.5% | 
CCOc1ccc(C(C)=O)cc1CSc1nnc(-c2ccncc2)n1CCOC | -4.62% | 
NS(=O)(=O)c1ccc(CCNc2nc(C(F)(F)F)nc3ccccc23)cc1 | 10.7% | 
Cc1ccc(OCC(=O)NCCCNC(=O)c2ccco2)cc1C | 9.61% | 
Cc1nc(CN2CCN(C(=O)CCc3nnc(Cc4c[nH]c5ccccc45)o3)CC2)cs1 | 5.06% | 
CC(Oc1ccccc1F)C(=O)NN (configuration not stated) | 7.92% | 
Cc1ccc(CN(CC(=O)NCC2CCCO2)S(=O)(=O)c2ccc(C)cc2)cc1 (configuration not stated) | 21% | 
COCCCNC(=O)c1ccc(-c2c(C)noc2C)c2ccoc12 | 14.9% | 
CN(c1ccccc1)S(=O)(=O)c1cccc(NC(=O)Cc2c(F)cccc2Cl)c1 | 9.22% | 
CCc1ccc(N2CC(C(=O)Nc3ccc(S(=O)(=O)Nc4nccs4)cc3)CC2=O)cc1 (configuration not stated) | 3.52% | 
CC1CN(c2nc(-c3ccccc3)nnc2-c2ccccc2)CC(C)O1 (configuration not stated) |  | 12.6 µM (active)
O=C(NCc1cccnc1)c1cc(C2CCCN(C(=O)CCCc3ccccc3)C2)on1 (configuration not stated) | 2.36% | 
COc1ccc(CNC(=O)CN2C(=O)c3ccccc3S2(=O)=O)cc1 | -1.25% | 
O=C(N/N=C/c1ccc([N+](=O)[O-])cc1)C(=O)N1CCCC1 | 10.7% | 
O=C(Nc1ccc(Cl)cc1)c1csc([C@H]2C[C@H](O)[C@@H](CO)O2)n1 | -7.86% | 
O=C(C(Cl)Cl)N1CCN(c2ccccn2)CC1 | 7.4% | 
CC(=O)Oc1ccc2c(=O)oc(-c3ccc([N+](=O)[O-])cc3)nc2c1 | 6.06% | 
COc1ccc(-c2[nH]ncc2CN(C)Cc2cc(C)[nH]n2)c(F)c1 | -11.4% | 
Cc1ccc(/C=N/NC(=O)CN2CCN(Cc3ccccc3)CC2)s1 | 19.6% | 
COc1ccc(-c2nc(N)sc2C2(O)C(=O)Nc3c(Br)cc(F)cc32)cc1OC (configuration not stated) | 19.9% | 

SMILES | growth rescue (activation) | Potency
O=C(O)c1ccccc1CSc1nc2ccccc2s1 |  | 11.2 µM (active)
Cc1cccc(C(=O)NCC(=O)OCC(=O)N2CC3(C)CC2CC(C)(C)C3)c1 (configuration not stated) | 2.65% | 
N#Cc1ccccc1NC(=O)c1ccc2c(c1)OCO2 | 15.1% | 
N#Cc1nc(Cc2cccc3ccccc23)oc1NCc1ccc2c(c1)OCO2 |  | 12.6 µM (active)
CCCCNC(=O)N(O)C1N(/N=C/c2ccccc2O)C(=S)SC1(C)C (configuration not stated) | 13.7% | 
Cc1ccc(C(=O)NC2CCN(C(=O)Nc3ccc(F)cc3)CC2)cc1 | 5.39% | 
Cc1cccc(C(=O)N2CCN(S(=O)(=O)N3CCCCC3)CC2)c1 | 28.1% | 
COCCNC(=O)CN(Cc1ccco1)C(=O)CCC(=O)Nc1nccs1 | 2.54% | 
NS(=O)(=O)c1ccc(N2C(=O)C3C4CC(C(Br)C4Br)C3C2=O)cc1 (configuration not stated) | 5.23% | 
COc1ccc(OCC(=O)NNC(=O)c2cccc(C)c2)cc1 | 5.1% | 
CC(=O)C1=C(C)NC2=C(C(=O)CC(C)(C)C2)C1C (configuration not stated) | 7.05% | 
CCNc1nc(NCC)nc(N/N=C/c2ccc(O)c(OC)c2)n1 | 8.29% | 
Cc1ccc(NC(=O)CSc2nnc(CNC(=O)c3ccccc3F)o2)cc1 | -1.92% | 
CC(C(=O)O)n1cnc2sc3c(c2c1=O)CCCC3 (configuration not stated) | 3.86% | 
O=C(N/N=C/c1ccc2c(c1)OCO2)C(=O)N1CCCC1 | 10.5% | 
Cc1ccc([N+](=O)[O-])cc1S(=O)(=O)N1CCCN(C)CC1 | 10.7% | 
CC1(C(=O)NS(=O)(=O)Cc2cccc(Cl)c2)CCN1C(=O)Cc1ccc(Cl)cc1Cl (configuration not stated) | 6.35% | 
N/C(=N/O)c1cccn1Cc1ccccc1[N+](=O)[O-] | 4.53% | 
O=C(CN1CCC(O)(c2cccc(C(F)(F)F)c2)CC1)NCCc1ccccc1 | -14.5% | 
Cc1ccc(N2CCN(C(=O)c3cccs3)CC2)c(C)c1 | 12.1% | 
CC1CCN(c2ccc(C(=O)Nc3nnc(C4CC4)s3)cc2[N+](=O)[O-])CC1 | 1.71% | 
